# Bioassay records: PubChem BioAssay, Columbia University Molecular Screening Center
# E-sel TNF inh: E-selectin induction blockers in HUVEC – imaging, immunofluorescence, high content, primary screen; HUVEC TNFa-induced E-selectin immunofluorescence; inhibition, % at 2 µM; actives 0.71% (n = 120,000);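 active = inhibition above the batch mean plus 3 SD, and confirmed as a hit on visual image review, cut at about 43% in these data; inconclusive = passes the inhibition cutoff but fails visual image review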;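 note: 0% = TNF-stimulated DMSO wells and 100% = unstimulated control wells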
# TNFa cytotox: cytotoxicity in TNFa-stimulated HUVEC, primary screen, cytotoxicity control for VCAM1 expression modulator project, imaging, Hoechst nuclei count. HUVEC TNFalpha-stimulated, Hoechst cell count. cell count reduction, % at 2 µM. actives 0.17% (n = 93,000). AID 848, 2007;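 active = cell count reduction exceeding the screen mean by over 5 SD, scaled to untreated wells per plate, cut at about 78% in these data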;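 note: cells counted after 24 h of TNF alpha exposure following the 1 h pretreatment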
# F-actin modifier: modifiers of F-actin cytoskeleton organization, primary screen, imaging, HUVEC, phalloidin staining, high-content imaging; HUVEC TNFa F-actin phalloidin imaging; inhibition, % at 2 µM; actives 0.18% (n = 91,000);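 active = inhibition above the batch mean plus 3 SD and confirmed as a hit by visual image inspection, cut at about 30% in these data, passing the limit was not always enough; inconclusive = above the inhibition threshold but rejected on visual inspection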
# VCAM1 TNFa inh: inhibitors of TNFa-induced VCAM1 expression, primary screen, imaging, HUVEC, TNFa stimulus, immunofluorescence; actives 0.48% (n = 95,000); HUVEC TNFa-induced VCAM-1 immunofluorescence, high-content imaging; inhibition, % at 2 µM;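 active = inhibition above the batch mean plus 3 SD, with images confirmed as a hit by eye, cut at about 37% in these data; inconclusive = inhibition above that limit but hit not confirmed in images; inactive = inhibition not above that limit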;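 note: 0% = TNF-stimulated DMSO wells and 100% = unstimulated control wells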
# Numbers without * were called inactive; ? = inconclusive; · = not tested or not shown. Only some compounds are listed: those with a hit (about 1% of all), similar ones and a draw of the others.
SMILES,E-sel TNF inh,TNFa cytotox,F-actin modifier,VCAM1 TNFa inh
CCOc1cccc(C(=O)Nc2ccc(N3CCN(S(C)(=O)=O)CC3)cc2)c1,·,-30.1,-7.8,8.1
COc1ccc(/C=C/C(=O)c2cc(F)ccc2OC(=O)c2ccccc2)cc1OC,·,75.9,-45.0,97.1*
CCCOC(=O)C1=C(C)NC2=C(C(=O)CC(C)(C)C2)C1c1ccc(N(C)C)cc1 (stereo unspecified),-0.2,-6.5,44.5,-4.9
Cc1[nH]nc2c1C1(C(=O)N(Cc3ccc(Cl)cc3)c3ccccc31)C(C#N)=C(N)O2 (stereo unspecified),100.0*,·,23.4,-29.7
Cc1cc(NC(=O)COC(=O)c2cc3c(s2)CCC(C)C3)no1 (stereo unspecified),-28.6,-20.2,8.2,7.5
CN(C)/C=C(/C(=O)c1ccc(Cl)cc1)S(=O)(=O)c1ccc(Cl)cc1,-21.3,-1.7,19.0,13.5
N=C1C(c2nc3ccccc3s2)=C(O)CN1Cc1ccco1,·,-5.4,-7.8,96.0*
Cc1cc(Br)c(S(=O)(=O)n2nnc3ccccc32)cc1C,-8.5,-12.6,7.3,-4.0
CC(NC(=O)COC(=O)Cc1ccsc1)C1CC2CCC1C2 (stereo unspecified),-4.4,48.7,-6.0,88.1*
CO/N=C/C(=N\Nc1ccc(C)cc1)C(=O)c1ccc(OC)cc1,6.1,24.2,-19.2,40.1*
COC(=O)C/C=C/[C@@H](C)[C@@H](/C=N/OC[C@@H](C)[C@H](OCc1ccccc1)C(C)C)NS(=O)(=O)c1ccc(C)cc1,-1.4,·,·,·
CCn1c(COc2c(C)cccc2C)nnc1SCC(=O)N1CCN(c2ccccc2)CC1,-19.1,4.3,3.9,6.3
CCOC(=O)CCc1nc2ccccc2[nH]c1=O,63.0*,-13.2,8.2,4.2
CCOC(=O)C1CCN(C(=O)c2cn(CCOC)c(=O)c3c2c2ccccc2n3C)CC1,-41.2,57.4,39.2*,-13.7
C[C@@H]1CC[C@@]2(O[C@H](CCO)C[C@@H](O)[C@@H]2O)O1,63.5*,·,·,·
CC(C)N1CC(O)=C(c2nc3ccccc3[nH]2)C1=N,·,100.0*,·,·
O=C(Oc1ccccc1N1C(=O)C2CC=CCC2C1=O)c1ccc(Br)cc1 (stereo unspecified),78.0*,·,·,·
O=C(COC(=O)CCCN1C(=O)c2ccccc2C1=O)Nc1cc(Cl)cc(Cl)c1,-6.8,·,·,·
COC(=O)c1ccccc1NC(=O)c1ccco1,-7.6,-11.3,0.1,0.0
N#Cc1ccc(NC(=O)C2CC(c3ccc(F)cc3)=NO2)cc1 (stereo unspecified),92.7*,4.1,-43.2,-5.8
Cc1ccc(-n2c(C)cc(/C=c3/sc4nc5ccccc5n4c3=O)c2C)cc1,4.5,-5.5,·,5.4
COc1ccc(CCNC(=O)Nc2ccccc2[N+](=O)[O-])cc1,11.6,·,·,·
Cn1c(=O)cc(SCC(=O)NCCCN2CCOCC2)c2ccccc21,·,-1.2,5.4,21.7
CCCCCCOC(=O)/C=C/c1c(C)[nH]c(=O)[nH]c1=O,74.0*,-2.8,7.1,11.3
CC(NC(=O)COc1cccc(Br)c1)C(=O)O (stereo unspecified),77.1*,-2.5,43.1,-12.9
SMILES,E-sel TNF inh,TNFa cytotox,F-actin modifier,VCAM1 TNFa inh
COc1ccc(CSCC(=O)Nc2ccccc2SC)cc1,5.8,·,·,·
Cc1c(Cl)c(C(=O)NNC(=S)NCc2ccco2)nn1C,-0.2,2.0,6.6,-19.7
CN1C(=O)S/C(=C\c2ccccc2OCc2ccc(C(=O)O)cc2)C1=O,100.0*,·,·,·
C=C1C(=O)C=C2CN(C(=O)c3ccccc3)[C@@](Cc3ccc(F)cc3)(C(=O)OC)[C@@H]12,99.7*,·,·,·
Cc1onc(COc2ccccc2O)c1Br,·,-13.8,-2.8,-4.6
O=C1NCC(COc2cccc3ccccc23)O1 (stereo unspecified),20.8,·,·,·
CCOC(=O)c1c(NC(=O)CSc2nnc(C)c(=O)[nH]2)sc(C)c1C,65.2*,·,·,·
CC1CC(C)CN(S(=O)(=O)N2CCC(C(=O)NCCC3=CCCCC3)CC2)C1 (stereo unspecified),-8.1,·,·,·
NC(=O)[C@@H]1CCOc2c(I)cc([N+](=O)[O-])cc2C(=O)N[C@@H](CO)C(=O)NCC(=O)N1,-12.4,·,·,·
O=C(CN(CC1CCCO1)C(=O)CCC(=O)Nc1nccs1)NCc1ccc2c(c1)OCO2 (stereo unspecified),100.0*,-38.5,-4.7,-15.9
O=c1cc(C(F)F)oc2c1ccc1ccccc12,92.6*,·,·,·
O=C1CC(c2ccccc2)n2nc(NC(=O)C3CCCO3)nc2N1 (stereo unspecified),45.2*,-10.7,·,11.0
CCOC(=O)c1cnc2ccc(C)cc2c1Nc1ccc(N2CCOCC2)cc1,99.8*,4.8,-11.3,-17.9
O=c1cc(CSc2nnc(COc3ccccc3Cl)o2)nc2sccn12,·,-16.1,12.5,14.0
Cc1ccccc1OCC(=O)N/N=C/c1cccn1C,0.0,-18.8,-3.6,22.7
COc1ccccc1OCc1ccc(C(=O)NCC2CCCO2)o1 (stereo unspecified),·,-4.8,0.9,12.2
COc1ccc(Oc2ccc(/C=C/C(=O)c3ccc(O)cc3)cc2[N+](=O)[O-])cc1,18.1,·,·,·
CCc1c(C)nc2ncnn2c1N1CCC(C(=O)N2CCN(c3ccc(F)cc3)CC2)CC1,55.3*,-60.2,10.3,-18.6
O=c1c2ccccc2nnn1CSc1ncnc2ccccc12,0.3,53.5,-9.3,46.3*
COC(=O)c1nnn(-c2ccccc2)c1N,6.3,·,2.1,-18.0
Cc1cc(NC(=O)C(=O)NCCN2CCN(C(=O)c3cccs3)CC2)ccc1Br,-0.5,-27.6,34.4*,-0.9
Cc1cc(C)cc(C(=O)Oc2coc(CSc3nnc(NC(=O)C4CC4)s3)cc2=O)c1,61.1*,·,·,·
COc1ccc2c(c1)C1=NN(/C(C)=C\C(C)=O)C(c3ccccc3)C1CC2 (stereo unspecified),5.9,-24.4,10.5,4.8
Cc1cc(NC(=O)Cn2c(=O)c3c(ncn3CC(C)C)n(Cc3ccccc3)c2=O)no1,-30.1,·,·,·
Clc1ccc(Nc2nc3cccnc3s2)cc1,71.6*,·,·,·
SMILES,E-sel TNF inh,TNFa cytotox,F-actin modifier,VCAM1 TNFa inh
COc1cc(C2NC(=O)NC(C)=C2C(=O)OC(C)C)ccc1OC(=O)c1ccco1 (stereo unspecified),4.4,-18.7,5.5,-12.2
Cc1cccc2cc(COC(=O)c3ccccn3)c(=O)[nH]c12,·,-18.7,36.2,6.2
CCOC(=O)c1c(C(F)(F)C(F)(F)C(F)(F)C(F)(F)F)n[nH]c1C,-1.6,-16.1,8.4,13.4
Cc1ccc(-c2nn(-c3ccccc3)cc2C=C2C(=O)CC(C)(C)CC2=O)cc1,-30.1,-3.9,1.3,8.2
O=C(c1ccc(Br)cc1)c1cc([N+](=O)[O-])ccc1N1CCCCC1,14.5,62.6,-38.8,92.0*
CC1=C([N+](=O)[O-])C(c2ccccc2)C2=C(N1)c1ccccc1C2=O (stereo unspecified),-9.4,46.6,9.3,44.4*
CN1CCC(N(C)C(=O)c2ccccc2Nc2ccc(SC(F)F)cc2)CC1,-13.6,-32.0,28.8,6.9
COc1ccc(/C=N/NC(=O)c2cc(-c3ccc(C)cc3C)nc3ccccc23)cc1COC(C)=O,-12.7,-1.2,-9.9,1.6
O=C1CC(O)(C(F)F)Oc2ccc3ccccc3c21 (stereo unspecified),-38.5,6.6,3.9,32.6
Cc1ccc(Cc2cnc(NC(=O)/C(C#N)=C/c3ccc(-c4ccccc4[N+](=O)[O-])o3)s2)cc1,51.3*,-10.7,-8.9,11.5
